What all share (experiment): DAPPL (digital affinity profiling via proximity ligation, sequencing); 10 mM Tris-HCl pH 7.5, 50 mM NaCl, 1 mM DTT, 4% glycerol, room temperature, 30 min; GST-TFs on glutathione beads, 16-mer random dsDNA library, 0.1% formaldehyde crosslink after washing; high values mean tight binding
The target of one assay is T1, FEV (Homo sapiens, UniProt Q99581 1-238).
T1 sequence: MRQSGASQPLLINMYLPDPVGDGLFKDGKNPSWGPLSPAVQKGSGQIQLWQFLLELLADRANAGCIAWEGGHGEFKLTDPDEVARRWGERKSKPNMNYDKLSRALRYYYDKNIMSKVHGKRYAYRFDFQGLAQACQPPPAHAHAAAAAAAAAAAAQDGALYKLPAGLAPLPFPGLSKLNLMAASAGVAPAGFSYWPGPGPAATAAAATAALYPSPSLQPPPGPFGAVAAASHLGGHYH
The settings on record: protein: recombinant; tags: N-terminal GST; dsDNA, one strand shown. The procedure, abridged: (§1)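 Binding signal is given per hexamer as its read frequency for a factor divided by its frequency in the tag-only sample. GST-fused human transcription factors were expressed in yeast, captured on glutathione beads, barcoded with DNA and pooled with that sample, then incubated with 200 nmole of a 16-mer random double-stranded DNA library in Tris/NaCl/DTT/glycerol buffer for 30 min at room temperature. The pools were then washed, crosslinked, proximity-ligated, amplified by PCR and sequenced on an Illumina NextSeq500.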

For another assay, the target named is ETV5 (Homo sapiens, UniProt P41161 1-510). The settings on record: protein: recombinant; tags: N-terminal GST; dsDNA, one strand shown. The method, boiled down:
as §1

The target of a further assay is HSF1 (Homo sapiens, UniProt Q00613 1-529). Particulars: protein: recombinant; tags: N-terminal GST; chain copies: 3; dsDNA, one strand shown. The method, boiled down:
as §1

Another assay concerns the target T2, SPIC (Homo sapiens, UniProt Q8N5J4 1-248).
T2 sequence: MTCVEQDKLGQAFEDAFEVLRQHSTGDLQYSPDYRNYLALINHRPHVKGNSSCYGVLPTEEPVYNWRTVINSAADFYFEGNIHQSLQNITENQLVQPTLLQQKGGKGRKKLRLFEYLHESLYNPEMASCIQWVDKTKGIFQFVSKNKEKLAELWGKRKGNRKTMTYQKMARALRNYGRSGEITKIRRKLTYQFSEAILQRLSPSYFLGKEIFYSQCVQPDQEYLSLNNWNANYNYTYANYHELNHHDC
Particulars: protein: recombinant; tags: N-terminal GST; dsDNA, one strand shown. The procedure, abridged: as §1

Another assay concerns the target ELF4 (Homo sapiens, UniProt Q99607 1-663). The settings on record: protein: recombinant; tags: N-terminal GST; dsDNA, one strand shown. The procedure, abridged:
as §1

The target of another assay is T3, ELK4 (Homo sapiens, UniProt P28324-2 1-405).
T3 sequence: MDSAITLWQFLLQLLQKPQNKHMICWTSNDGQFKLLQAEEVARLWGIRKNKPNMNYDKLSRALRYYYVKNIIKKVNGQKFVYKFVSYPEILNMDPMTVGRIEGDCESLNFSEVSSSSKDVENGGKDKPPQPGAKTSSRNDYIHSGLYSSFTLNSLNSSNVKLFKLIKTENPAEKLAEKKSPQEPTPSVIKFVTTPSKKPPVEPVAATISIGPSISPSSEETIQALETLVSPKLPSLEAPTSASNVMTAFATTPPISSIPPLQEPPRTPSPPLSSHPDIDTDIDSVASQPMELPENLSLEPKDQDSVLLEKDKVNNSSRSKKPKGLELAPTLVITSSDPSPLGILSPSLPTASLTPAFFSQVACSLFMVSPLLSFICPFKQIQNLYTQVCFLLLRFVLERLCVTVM
Particulars: protein: recombinant; tags: N-terminal GST; dsDNA, one strand shown. The procedure, abridged: as §1

For the next assay, the target named is T4, ETV2 (Homo sapiens, UniProt O00321 1-342).
T4 sequence: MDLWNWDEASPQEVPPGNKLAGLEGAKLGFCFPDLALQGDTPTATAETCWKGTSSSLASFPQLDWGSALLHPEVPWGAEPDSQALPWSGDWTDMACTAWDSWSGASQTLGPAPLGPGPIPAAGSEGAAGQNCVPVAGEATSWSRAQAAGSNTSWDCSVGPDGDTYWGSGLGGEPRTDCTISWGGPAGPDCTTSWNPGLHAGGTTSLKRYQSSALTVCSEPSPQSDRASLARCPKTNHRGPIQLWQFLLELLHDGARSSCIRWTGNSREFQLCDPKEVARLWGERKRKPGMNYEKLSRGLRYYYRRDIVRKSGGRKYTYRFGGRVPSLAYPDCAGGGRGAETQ
The settings on record: protein: recombinant; tags: N-terminal GST; dsDNA, one strand shown. The procedure, abridged:
as §1

The next assay deals with T5, ELF3 (Homo sapiens, UniProt P78545 1-371).
T5 sequence: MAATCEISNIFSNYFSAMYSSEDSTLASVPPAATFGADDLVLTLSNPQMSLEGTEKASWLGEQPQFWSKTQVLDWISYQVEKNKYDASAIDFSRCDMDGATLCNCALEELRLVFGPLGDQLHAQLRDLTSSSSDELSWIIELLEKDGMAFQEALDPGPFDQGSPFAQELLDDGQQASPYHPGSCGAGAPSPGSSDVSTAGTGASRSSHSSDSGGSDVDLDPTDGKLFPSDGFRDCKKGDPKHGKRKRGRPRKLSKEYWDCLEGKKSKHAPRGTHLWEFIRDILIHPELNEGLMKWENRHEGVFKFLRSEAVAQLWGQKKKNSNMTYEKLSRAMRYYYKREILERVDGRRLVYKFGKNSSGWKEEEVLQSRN
The settings on record: protein: recombinant; tags: N-terminal GST; dsDNA, one strand shown. The procedure, abridged:
as §1

The target of the next assay is CRX (Homo sapiens, UniProt O43186 1-299). The settings on record: protein: recombinant; tags: N-terminal GST; dsDNA, one strand shown. The procedure, abridged: as §1
The next assay deals with ETV1 (Homo sapiens, UniProt P50549 1-477). The settings on record: protein: recombinant; tags: N-terminal GST; dsDNA, one strand shown. The method, boiled down:
as §1

The next assay has as its target T6, ERF (Homo sapiens, UniProt P50548 1-548).
T6 sequence: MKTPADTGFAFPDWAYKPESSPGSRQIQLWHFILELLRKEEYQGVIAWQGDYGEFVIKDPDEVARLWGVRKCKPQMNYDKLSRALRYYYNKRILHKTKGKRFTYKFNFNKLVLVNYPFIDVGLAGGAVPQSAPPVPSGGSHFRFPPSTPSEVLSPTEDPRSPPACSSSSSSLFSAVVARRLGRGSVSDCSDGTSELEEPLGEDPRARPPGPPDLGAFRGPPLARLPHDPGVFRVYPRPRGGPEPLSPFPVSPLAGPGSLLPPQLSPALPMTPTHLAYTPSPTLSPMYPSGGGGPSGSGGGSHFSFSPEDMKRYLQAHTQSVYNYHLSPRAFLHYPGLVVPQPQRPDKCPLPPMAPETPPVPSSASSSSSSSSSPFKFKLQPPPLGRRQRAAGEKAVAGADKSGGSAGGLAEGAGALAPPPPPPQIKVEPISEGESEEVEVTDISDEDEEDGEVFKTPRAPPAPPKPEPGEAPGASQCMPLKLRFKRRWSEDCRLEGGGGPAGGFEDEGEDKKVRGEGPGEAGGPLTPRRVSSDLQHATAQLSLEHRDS
Particulars: protein: recombinant; tags: N-terminal GST; dsDNA, one strand shown. The procedure, abridged: as §1

Another assay concerns the target T7, ETV3L (Homo sapiens, UniProt Q6ZN32 1-361).
T7 sequence: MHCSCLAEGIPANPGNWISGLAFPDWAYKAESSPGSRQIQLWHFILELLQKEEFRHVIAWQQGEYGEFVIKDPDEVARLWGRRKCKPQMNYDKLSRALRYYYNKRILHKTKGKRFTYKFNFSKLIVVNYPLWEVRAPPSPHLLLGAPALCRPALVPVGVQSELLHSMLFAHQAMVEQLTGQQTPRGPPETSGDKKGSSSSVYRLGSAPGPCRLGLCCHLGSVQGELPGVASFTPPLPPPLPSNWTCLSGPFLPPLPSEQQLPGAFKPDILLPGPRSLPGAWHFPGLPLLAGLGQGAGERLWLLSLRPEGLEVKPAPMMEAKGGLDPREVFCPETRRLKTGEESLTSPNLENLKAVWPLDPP
The settings on record: protein: recombinant; tags: N-terminal GST; dsDNA, one strand shown. The procedure, abridged: as §1

A further assay addresses T8, ETS2 (Homo sapiens, UniProt P15036 1-469).
T8 sequence: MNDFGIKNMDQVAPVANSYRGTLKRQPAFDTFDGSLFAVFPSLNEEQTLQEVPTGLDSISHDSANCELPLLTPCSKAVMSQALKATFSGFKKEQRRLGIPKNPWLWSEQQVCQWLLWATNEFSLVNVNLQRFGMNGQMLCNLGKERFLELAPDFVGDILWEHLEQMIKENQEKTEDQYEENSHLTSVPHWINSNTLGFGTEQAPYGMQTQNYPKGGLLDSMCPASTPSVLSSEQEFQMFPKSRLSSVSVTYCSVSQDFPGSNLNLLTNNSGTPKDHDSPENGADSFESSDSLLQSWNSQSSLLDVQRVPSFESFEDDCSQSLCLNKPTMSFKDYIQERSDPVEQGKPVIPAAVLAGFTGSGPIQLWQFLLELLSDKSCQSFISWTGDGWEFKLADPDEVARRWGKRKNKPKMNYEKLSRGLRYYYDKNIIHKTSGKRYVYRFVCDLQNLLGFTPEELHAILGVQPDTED
The settings on record: protein: recombinant; tags: N-terminal GST; dsDNA, one strand shown. The procedure, abridged:
as §1

The next assay has as its target T9, SPDEF (Homo sapiens, UniProt O95238 1-335).
T9 sequence: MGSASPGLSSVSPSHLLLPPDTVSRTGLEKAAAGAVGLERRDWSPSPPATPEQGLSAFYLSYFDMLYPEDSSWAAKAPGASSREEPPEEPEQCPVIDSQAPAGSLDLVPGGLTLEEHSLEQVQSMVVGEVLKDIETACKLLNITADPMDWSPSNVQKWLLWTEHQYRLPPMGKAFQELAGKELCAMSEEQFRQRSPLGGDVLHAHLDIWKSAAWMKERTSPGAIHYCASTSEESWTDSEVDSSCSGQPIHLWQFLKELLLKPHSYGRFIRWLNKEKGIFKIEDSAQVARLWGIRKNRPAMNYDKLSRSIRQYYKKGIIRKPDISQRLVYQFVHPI
The settings on record: protein: recombinant; tags: N-terminal GST; dsDNA, one strand shown. The method, boiled down:
as §1

In another assay the target is T10, ETV7 (Homo sapiens, UniProt Q9Y603 1-341).
T10 sequence: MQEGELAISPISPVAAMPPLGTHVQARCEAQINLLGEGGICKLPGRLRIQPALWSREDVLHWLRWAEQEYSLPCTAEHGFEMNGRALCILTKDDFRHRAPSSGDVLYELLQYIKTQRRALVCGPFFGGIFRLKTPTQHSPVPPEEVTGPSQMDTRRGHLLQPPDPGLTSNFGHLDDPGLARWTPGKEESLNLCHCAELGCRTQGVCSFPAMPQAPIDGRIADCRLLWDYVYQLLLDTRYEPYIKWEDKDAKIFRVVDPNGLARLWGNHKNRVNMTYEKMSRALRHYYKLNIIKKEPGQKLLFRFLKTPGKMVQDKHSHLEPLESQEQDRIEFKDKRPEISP
Particulars: protein: recombinant; tags: N-terminal GST; dsDNA, one strand shown. The procedure, abridged: as §1

The next assay has as its target T11, ELF5 (Homo sapiens, UniProt Q9UKW6-2 1-255).
T11 sequence: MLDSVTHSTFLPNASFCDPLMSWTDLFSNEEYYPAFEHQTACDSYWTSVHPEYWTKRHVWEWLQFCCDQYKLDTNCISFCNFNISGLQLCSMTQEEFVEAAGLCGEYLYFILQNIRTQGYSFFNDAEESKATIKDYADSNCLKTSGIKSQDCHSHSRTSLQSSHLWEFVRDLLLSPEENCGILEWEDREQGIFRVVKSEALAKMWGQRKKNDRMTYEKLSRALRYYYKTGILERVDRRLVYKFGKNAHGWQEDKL
The settings on record: protein: recombinant; tags: N-terminal GST; dsDNA, one strand shown. The procedure, abridged: as §1

The target in another assay is T12, ETV3 (Homo sapiens, UniProt P41162-2 1-143).
T12 sequence: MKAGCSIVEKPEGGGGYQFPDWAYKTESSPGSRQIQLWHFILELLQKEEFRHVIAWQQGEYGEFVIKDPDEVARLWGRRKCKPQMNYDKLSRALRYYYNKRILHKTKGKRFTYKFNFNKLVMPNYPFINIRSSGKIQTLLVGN
Particulars: protein: recombinant; tags: N-terminal GST; dsDNA, one strand shown. The procedure, abridged: as §1

The target of another assay is ETV6 (Homo sapiens, UniProt P41212 1-452). Particulars: protein: recombinant; tags: N-terminal GST; dsDNA, one strand shown. The method, boiled down:
as §1

ETV5, sequence (P41161 whole entry): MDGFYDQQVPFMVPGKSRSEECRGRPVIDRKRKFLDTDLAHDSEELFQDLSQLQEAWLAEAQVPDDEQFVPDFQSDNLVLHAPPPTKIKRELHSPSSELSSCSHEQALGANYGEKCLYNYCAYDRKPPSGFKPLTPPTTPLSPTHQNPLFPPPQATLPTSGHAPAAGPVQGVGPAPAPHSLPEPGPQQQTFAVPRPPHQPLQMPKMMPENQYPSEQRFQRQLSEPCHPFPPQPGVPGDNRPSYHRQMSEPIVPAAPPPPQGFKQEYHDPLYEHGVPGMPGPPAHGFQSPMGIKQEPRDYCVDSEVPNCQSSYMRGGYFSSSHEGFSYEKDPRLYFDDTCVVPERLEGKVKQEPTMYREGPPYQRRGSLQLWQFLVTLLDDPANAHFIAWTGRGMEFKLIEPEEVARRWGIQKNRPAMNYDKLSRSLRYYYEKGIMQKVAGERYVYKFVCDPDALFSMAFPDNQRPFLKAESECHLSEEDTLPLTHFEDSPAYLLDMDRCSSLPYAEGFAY
ELF4, sequence (Q99607 whole entry): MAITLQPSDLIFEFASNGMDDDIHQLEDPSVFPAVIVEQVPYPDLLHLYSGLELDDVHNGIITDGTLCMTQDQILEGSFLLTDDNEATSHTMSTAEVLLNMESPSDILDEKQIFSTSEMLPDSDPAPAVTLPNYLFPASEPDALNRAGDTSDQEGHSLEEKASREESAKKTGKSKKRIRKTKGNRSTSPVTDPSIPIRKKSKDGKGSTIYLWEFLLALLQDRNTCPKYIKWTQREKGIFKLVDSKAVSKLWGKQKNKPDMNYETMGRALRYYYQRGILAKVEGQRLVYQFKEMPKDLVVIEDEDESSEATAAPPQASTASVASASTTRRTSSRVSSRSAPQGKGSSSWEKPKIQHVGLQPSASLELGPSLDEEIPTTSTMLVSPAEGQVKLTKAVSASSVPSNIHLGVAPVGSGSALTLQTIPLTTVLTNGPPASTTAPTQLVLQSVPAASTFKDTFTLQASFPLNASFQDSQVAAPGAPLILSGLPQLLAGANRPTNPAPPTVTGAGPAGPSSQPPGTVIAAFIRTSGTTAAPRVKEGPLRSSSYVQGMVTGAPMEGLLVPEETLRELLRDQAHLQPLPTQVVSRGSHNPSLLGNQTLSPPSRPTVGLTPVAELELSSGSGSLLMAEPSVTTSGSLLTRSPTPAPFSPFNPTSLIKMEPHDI
ETV1, sequence (P50549 whole entry): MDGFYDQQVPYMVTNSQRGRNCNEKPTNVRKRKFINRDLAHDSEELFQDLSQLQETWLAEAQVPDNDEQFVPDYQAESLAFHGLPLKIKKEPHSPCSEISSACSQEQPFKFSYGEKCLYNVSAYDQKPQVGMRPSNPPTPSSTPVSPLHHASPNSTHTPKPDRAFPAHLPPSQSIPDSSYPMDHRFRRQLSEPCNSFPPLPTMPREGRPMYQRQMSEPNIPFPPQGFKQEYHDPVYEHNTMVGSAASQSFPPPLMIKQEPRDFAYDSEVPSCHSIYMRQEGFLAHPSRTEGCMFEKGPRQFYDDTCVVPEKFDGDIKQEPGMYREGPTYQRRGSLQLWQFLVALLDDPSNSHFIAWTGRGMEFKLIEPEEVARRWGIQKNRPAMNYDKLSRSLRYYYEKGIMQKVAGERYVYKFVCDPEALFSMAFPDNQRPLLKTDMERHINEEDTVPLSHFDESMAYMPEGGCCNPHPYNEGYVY
ETV6, sequence (P41212 whole entry): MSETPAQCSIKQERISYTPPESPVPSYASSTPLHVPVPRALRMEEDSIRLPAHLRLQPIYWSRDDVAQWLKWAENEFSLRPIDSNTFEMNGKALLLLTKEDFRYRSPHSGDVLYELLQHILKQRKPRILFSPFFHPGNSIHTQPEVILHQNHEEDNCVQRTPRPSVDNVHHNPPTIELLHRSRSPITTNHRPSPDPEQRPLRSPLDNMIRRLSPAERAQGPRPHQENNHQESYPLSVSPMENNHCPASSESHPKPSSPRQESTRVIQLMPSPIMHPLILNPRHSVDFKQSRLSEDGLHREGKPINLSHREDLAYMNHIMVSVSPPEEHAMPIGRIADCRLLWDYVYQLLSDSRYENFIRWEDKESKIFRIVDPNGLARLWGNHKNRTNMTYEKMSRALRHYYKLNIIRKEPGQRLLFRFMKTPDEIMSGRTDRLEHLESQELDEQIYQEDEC
CRX, sequence (O43186 whole entry): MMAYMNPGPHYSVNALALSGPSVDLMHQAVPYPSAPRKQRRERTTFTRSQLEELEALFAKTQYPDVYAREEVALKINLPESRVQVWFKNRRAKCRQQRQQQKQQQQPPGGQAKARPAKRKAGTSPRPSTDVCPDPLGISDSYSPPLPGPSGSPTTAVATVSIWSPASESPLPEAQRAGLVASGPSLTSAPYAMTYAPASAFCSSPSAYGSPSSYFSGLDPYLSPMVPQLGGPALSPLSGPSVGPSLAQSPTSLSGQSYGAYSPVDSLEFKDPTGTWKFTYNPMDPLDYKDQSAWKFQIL
HSF1, sequence (Q00613 whole entry): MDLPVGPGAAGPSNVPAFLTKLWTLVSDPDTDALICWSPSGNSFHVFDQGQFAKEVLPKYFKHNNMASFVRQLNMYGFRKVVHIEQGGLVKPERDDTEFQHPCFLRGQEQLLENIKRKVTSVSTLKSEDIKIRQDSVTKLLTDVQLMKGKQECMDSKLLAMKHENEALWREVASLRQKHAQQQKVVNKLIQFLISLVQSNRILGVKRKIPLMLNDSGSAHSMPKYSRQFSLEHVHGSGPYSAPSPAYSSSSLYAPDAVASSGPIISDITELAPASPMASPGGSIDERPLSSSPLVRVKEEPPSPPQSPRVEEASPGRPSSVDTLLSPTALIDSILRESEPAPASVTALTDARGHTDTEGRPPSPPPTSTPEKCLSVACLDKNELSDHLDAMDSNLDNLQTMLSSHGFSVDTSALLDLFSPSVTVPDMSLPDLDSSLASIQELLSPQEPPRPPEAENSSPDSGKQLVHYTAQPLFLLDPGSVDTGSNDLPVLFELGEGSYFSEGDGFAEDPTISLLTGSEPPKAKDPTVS

Turning to ATCGAC, the binding signal with FEV was 1.12 fold enrichment (6-mer frequency, TF over GST control); with ETV5, 1.25 fold enrichment (6-mer frequency, TF over GST control); with HSF1 it was 1.16 fold enrichment (6-mer frequency, TF over GST control); with SPIC it was 1.13 fold enrichment (6-mer frequency, TF over GST control); with ELF4, 1.21 fold enrichment (6-mer frequency, TF over GST control); with ELK4 it was 1.26 fold enrichment (6-mer frequency, TF over GST control). For the same sequence, the binding signal with ETV2 is 1.23 fold enrichment (6-mer frequency, TF over GST control); in the assay with ELF3, 1.14 fold enrichment (6-mer frequency, TF over GST control); in the assay with CRX it was 1.11 fold enrichment (6-mer frequency, TF over GST control); with ETV1, 1.16 fold enrichment (6-mer frequency, TF over GST control); with ERF, 1.1 fold enrichment (6-mer frequency, TF over GST control); with ETV3L, 1.21 fold enrichment (6-mer frequency, TF over GST control). The binding signal in the assay with ETS2 is 1.1 fold enrichment (6-mer frequency, TF over GST control); with SPDEF it was 1.06 fold enrichment (6-mer frequency, TF over GST control); with ETV7, 1.28 fold enrichment (6-mer frequency, TF over GST control); with ELF5, 1.09 fold enrichment (6-mer frequency, TF over GST control); in the assay with ETV3 it was 1.25 fold enrichment (6-mer frequency, TF over GST control); with ETV6, 1.21 fold enrichment (6-mer frequency, TF over GST control).
